Growth data for nine compounds are collected here from PubChem BioAssay (NCI).

The panel holds about 83,000 compounds, 20% with a hit somewhere; the sample as a whole holds those more often.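 The test compound was applied at a single concentration to cells in 96-well plates for 48 hours, and percent growth was recorded.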 Unmarked numbers belong to inactive results. Calls of active or inactive are those of the source. The calls were made as follows: active = growth percent below 10; inactive = the rest.

Test systems include SR leukemia; RPMI-8226 leukemia; OVCAR-8 ovarian; OVCAR-5 ovarian; OVCAR-4 ovarian; SK-OV-3 ovarian; IGROV1 ovarian; OVCAR-3 ovarian; HS 578T breast; NCI/ADR-RES ovarian; T-47D breast; BT-549 breast; MDA-MB-435 melanoma; SW-620 colon; MCF7 breast; HCT-116 colon; HCC-2998 colon; KM12 colon.
Test in all cases: NCI-60 one-dose screen, 48 h (100 = growth as untreated, 0 = no growth, -100 = all killed)
Common to all, as to conditions: 10 µM unless noted

On to `COC1NC(Cl)=C(C#N)C(C#N)(C#N)C1(C)C` (configuration not stated), for which the growth in the test with SR leukemia is 98.7%; in the test with RPMI-8226 leukemia it was 127%; in the test on OVCAR-8 ovarian, 107%; in the test with OVCAR-5 ovarian, 31.6%; in the test with OVCAR-4 ovarian it was 111%; in the test with SK-OV-3 ovarian, 113%. Moreover, the growth is -21.4% (active) in the test with IGROV1 ovarian; 123% with OVCAR-3 ovarian; 104% in the test on HS 578T breast; 120% with NCI/ADR-RES ovarian; 112% in the test on T-47D breast; 97% in the test on BT-549 breast. The growth was 124% in the test on MDA-MB-435 melanoma; 95.9% in the test on SW-620 colon; 124% with MCF7 breast; 108% with HCT-116 colon; 113% in the test on HCC-2998 colon; 111% in the test on KM12 colon.
As for `CCOC(=O)NC1=NCC(C)(C)S1`, the growth with SR leukemia was 104%; with RPMI-8226 leukemia it was 108%; with OVCAR-8 ovarian it was 104%; with OVCAR-5 ovarian, 98.9%; in the test with OVCAR-4 ovarian it was 102%; in the test on SK-OV-3 ovarian, 95.2%. Moreover, the growth with IGROV1 ovarian is 111%; in the test with OVCAR-3 ovarian it was 97.4%; in the test on HS 578T breast it was 98.7%; with NCI/ADR-RES ovarian, 103%; in the test on T-47D breast, 93.8%; in the test on BT-549 breast, 106%. The growth was 100% in the test with MDA-MB-435 melanoma; 103% with SW-620 colon; 100% with MCF7 breast; 105% in the test with HCT-116 colon; 98.3% in the test on HCC-2998 colon; 101% with KM12 colon.
Regarding `C[C@@H](c1ccc2c(c1)[nH]c1ccc(Cl)cc12)c1nc2ccccc2[nH]1`, the growth is 74.3% in the test with SR leukemia; 81.3% in the test with RPMI-8226 leukemia; 93% in the test on OVCAR-8 ovarian; 112% in the test on OVCAR-5 ovarian; 94% with OVCAR-4 ovarian; 105% with SK-OV-3 ovarian. The growth in the test on IGROV1 ovarian is 80.6%; in the test with OVCAR-3 ovarian, 86.7%; with HS 578T breast it was 105%; in the test on NCI/ADR-RES ovarian, 91%; with T-47D breast, 62.3%; with BT-549 breast, 83.4%. The growth in the test on MDA-MB-435 melanoma is 103%; in the test with SW-620 colon, 95.2%; in the test with MCF7 breast, 27.6%; with HCT-116 colon it was 93.5%; in the test with HCC-2998 colon it was 100%; with KM12 colon it was 90.7%.
In the case of `O=C(Nn1cnc2ccccc21)N1CCCC1`, the growth with SR leukemia is 76.5%; in the test on RPMI-8226 leukemia, 150%; with OVCAR-8 ovarian, 106%; with OVCAR-5 ovarian, 95.7%; with OVCAR-4 ovarian it was 118%; in the test on SK-OV-3 ovarian, 104%. For the same compound, the growth was 39.4% with IGROV1 ovarian; 104% with OVCAR-3 ovarian; 104% in the test on HS 578T breast; 119% with NCI/ADR-RES ovarian; 106% with T-47D breast; 96.5% in the test with BT-549 breast. For the same compound, the growth with MDA-MB-435 melanoma is 104%; in the test on SW-620 colon, 109%; in the test with MCF7 breast it was 108%; with HCT-116 colon, 85.1%; with HCC-2998 colon, 83.7%; in the test with KM12 colon it was 116%.
As to `O=C(CBr)OCc1ccc([N+](=O)[O-])o1`, the growth was 88.1% with SR leukemia; 86.3% with RPMI-8226 leukemia; 96.9% with OVCAR-8 ovarian; 101% with OVCAR-5 ovarian; 77.9% with OVCAR-4 ovarian; 105% with SK-OV-3 ovarian. The growth with IGROV1 ovarian is 10.5%; in the test on OVCAR-3 ovarian, 104%; in the test with HS 578T breast it was 106%; in the test with NCI/ADR-RES ovarian, 101%; with T-47D breast it was 95.2%; in the test on BT-549 breast, 118%. Moreover, the growth with MDA-MB-435 melanoma was 107%; in the test on SW-620 colon, 83.2%; in the test on MCF7 breast, 98.4%; in the test with HCT-116 colon, 106%; in the test on HCC-2998 colon it was 95.2%; in the test on KM12 colon, 105%.
Consider `CCCCCCCCCCCC(=O)OC(C)C(=O)Nc1ccccc1` (configuration not stated), for which the growth in the test on SR leukemia was 86.1%; in the test with RPMI-8226 leukemia, 99.8%; in the test on OVCAR-8 ovarian, 95.4%; in the test on OVCAR-5 ovarian, 95.2%; in the test with OVCAR-4 ovarian it was 105%; with SK-OV-3 ovarian, 97.6%. Besides, the growth is 103% with IGROV1 ovarian; 102% in the test on OVCAR-3 ovarian; 94.3% with HS 578T breast; 100% in the test on NCI/ADR-RES ovarian; 87.9% in the test on T-47D breast; 82% with BT-549 breast. The growth in the test with MDA-MB-435 melanoma is 106%; with SW-620 colon, 95.1%; in the test with MCF7 breast, 91.7%; with HCT-116 colon it was 96.5%; with HCC-2998 colon, 103%; in the test with KM12 colon it was 102%.
Turning to `N=C(N)c1ccc(-c2ccc(-c3ccc(Cl)cc3)s2)s1`, the growth is -30.1% (active) with SR leukemia; -38.2% (active) with RPMI-8226 leukemia; -37% (active) in the test with OVCAR-8 ovarian; -79.4% (active) in the test with OVCAR-5 ovarian; -50.8% (active) in the test with OVCAR-4 ovarian; -50.9% (active) in the test on SK-OV-3 ovarian. The growth in the test with IGROV1 ovarian was -49.5% (active); in the test on OVCAR-3 ovarian, -78.8% (active); with HS 578T breast, -21.7% (active); with NCI/ADR-RES ovarian, -47% (active); in the test on T-47D breast, -31.7% (active); in the test on BT-549 breast it was 76.4%. In addition, the growth in the test with MDA-MB-435 melanoma was -91.4% (active); in the test on SW-620 colon, -69.5% (active); in the test with MCF7 breast, -66% (active); in the test on HCT-116 colon, -98.4% (active); in the test on HCC-2998 colon it was -74.2% (active); in the test on KM12 colon, -85.3% (active).
For `CCCNC(=O)Oc1ccc(/C(=C(/C)Cc2ccc(OC)cc2)c2ccc(OCCN3CCCC3)cc2)cc1`, the growth was -20.2% (active) in the test on SR leukemia; 49.5% in the test on RPMI-8226 leukemia; 79.5% with OVCAR-8 ovarian; 88.4% with OVCAR-5 ovarian; 61.5% in the test on OVCAR-4 ovarian; 81.3% with SK-OV-3 ovarian. Besides, the growth was 81.9% in the test with IGROV1 ovarian; 83.6% with OVCAR-3 ovarian; 58.3% with HS 578T breast; 75.9% in the test with NCI/ADR-RES ovarian; 37% in the test with T-47D breast; 82.7% in the test on BT-549 breast. For the same compound, the growth is 65.8% in the test on MDA-MB-435 melanoma; 77.7% in the test with SW-620 colon; 25.3% with MCF7 breast; 48.8% in the test with HCT-116 colon; 62.5% in the test with HCC-2998 colon; 78.7% in the test on KM12 colon.
Consider `COc1ccccc1Nc1nnc(COc2ccc(CNC(=O)CCCC/C=C/C(C)C)cc2OC)o1`, for which the growth is 76.1% with SR leukemia; 70.7% in the test on RPMI-8226 leukemia; 101% with OVCAR-8 ovarian; 89.7% in the test on OVCAR-5 ovarian; 101% in the test with OVCAR-4 ovarian; 107% with SK-OV-3 ovarian. Besides, the growth in the test with IGROV1 ovarian is 97.8%; in the test with OVCAR-3 ovarian it was 89.6%; with HS 578T breast, 98%; in the test on NCI/ADR-RES ovarian, 89.8%; in the test with T-47D breast, 76.1%; with BT-549 breast, 85.6%. Besides, the growth with MDA-MB-435 melanoma is 103%; with SW-620 colon it was 105%; in the test on MCF7 breast, 87.1%; with HCT-116 colon, 86.8%; in the test with HCC-2998 colon, 105%; with KM12 colon it was 95.5%.
